Test results taken from PubChem BioAssay.
Active and inactive are the calls of the source.

Experiments:
[1] = compound effects on lung adenocarcinoma cell viability – A549, calcein-AM fluorescence, 48 h, basal, profiling panel (AID 1162); conditions: higher = more signal
[2] = compound effects on differentiated 3T3-L1 adipocyte viability – cell-based, 3T3-L1 adipocytes, calcein-AM fluorescence, 48 h, basal, profiling panel (AID 1163); conditions: 3T3-L1 adipocytes viability, higher = more signal
[3] = compound effects on hepatocellular carcinoma cell viability – HepG2, calcein-AM fluorescence, 48 h, basal, profiling panel (AID 1164); conditions: higher = more signal
[4] = compound effects on multiple myeloma cell viability – MM1S, calcein-AM fluorescence, 48 h, basal, profiling panel (AID 1165); conditions: higher = more signal
[5] = calcein-AM signal in unstimulated myeloma cells – cell-based, calcein-AM fluorescence, 48 h, PK04 Diversity Set, profiling panel (AID 1166); conditions: RPMI8226 myeloma viability, higher = more signal;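 further: cells grown under basal conditions without added stimulus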
[6] = JC-1 mitochondrial signal, unstimulated HepG2 cells – cell-based, JC-1 fluorescence, 24 h, 100 nL compound, profiling panel (AID 1167); conditions: HepG2 mitochondrial potential, higher = more signal
[7] = JC-1 mitochondrial signal, unstimulated adipocytes – cell-based, JC-1 fluorescence, 3T3-L1 adipocytes, 24 h, 100 nL compound, profiling panel (AID 1168); conditions: JC-1 mitochondrial fluorescence, higher = more signal, called active from +8 up or from −8 down
[8] = JC-1 mitochondrial signal, unstimulated myeloma cells – cell-based, JC-1 fluorescence, RPMI8226, 24 h, 100 nL compound, profiling panel (AID 1169); conditions: JC-1 mitochondrial potential fluorescence, higher = more signal
[9] = JC-1 mitochondrial signal, unstimulated MM1S myeloma – cell-based, JC-1 fluorescence, 24 h, 100 nL compound, profiling panel (AID 1170); conditions: MM1S mitochondrial potential, higher = more signal
[10] = resazurin metabolic signal in A549 cells – cell-based, resazurin fluorescence, 24 h, PK04 Diversity Set, profiling panel (AID 1171); conditions: A549 viability, higher = more signal, called active from +8 up or from −8 down
Further: test concentration not given here.

O=C1O[C@H](c2ccccc2)[C@H](c2ccccc2)N2[C@H]1[C@@H](C(=O)Nc1nc3ccccc3s1)[C@]1(C(=O)Nc3ccc(C#CCCO)cc31)[C@H]2c1ccc(OCCO)cc1
z-score [1]: 0.233
z-score [2]: 0.205
z-score [3]: 1.03
z-score [4]: -0.265
z-score [5]: 0.743
z-score [6]: -3.28
z-score [7]: 0.491 (inactive)
z-score [8]: -0.995
z-score [9]: -1.49
z-score [10]: 0.441 (inactive)

O=C1OCCC/C=C\[C@H]2OC34C=CCN(Cn5nnc6ccccc65)C(=O)[C@H]3N(CCCCCCO)C(=O)[C@@H]4C12 (stereo not given in full)
z-score [1]: 1.06
z-score [2]: 0.469
z-score [3]: 1.42
z-score [4]: 1.8
z-score [5]: -0.0474
z-score [6]: 0.733
z-score [7]: 0.932 (inactive)
z-score [8]: -0.263
z-score [9]: -1.14
z-score [10]: 0.818 (inactive)

CC(C)(C)OC(=O)CC[C@]1(C(=O)NCC(O)CO)COC(c2ccc(OCCCO)cc2)=N1 (stereo not given in full)
z-score [1]: 0.208
z-score [2]: -0.388
z-score [3]: -0.665
z-score [4]: -1.01
z-score [5]: 0.418
z-score [6]: -0.76
z-score [7]: 0.176 (inactive)
z-score [8]: 0.527
z-score [9]: -0.23
z-score [10]: 0.706 (inactive)

CN(C)CCCNC(=O)[C@@]1(c2ccc([N+](=O)[O-])cc2)CC(=O)N(C2CCCCC2)[C@@H]1c1ccc(CO)cc1I
z-score [1]: -4.33
z-score [2]: 0.184
z-score [3]: -5.13
z-score [4]: -3.86
z-score [5]: -4.36
z-score [6]: -3.14
z-score [7]: 0.499 (inactive)
z-score [8]: -0.952
z-score [9]: -2.31
z-score [10]: -6.55 (inactive)

CCCC#C[Si](O[C@H](CC)c1cn([C@H](CO)Cc2ccccc2)nn1)(C(C)C)C(C)C
z-score [1]: 0.0096
z-score [2]: -0.263
z-score [3]: 0.0341
z-score [4]: -1.21
z-score [5]: 0.0028
z-score [6]: -0.371
z-score [7]: 0.406 (inactive)
z-score [8]: 0.78
z-score [9]: -0.752
z-score [10]: 0.401 (inactive)

COC(=O)[C@@]1(Cc2ccc(F)cc2)[C@H]2c3cc(C(=O)N4CCCC4)n(Cc4cc(C)n(C)n4)c3C[C@H]2CN1C(=O)c1ccccc1
z-score [1]: -0.553
z-score [2]: -0.0099
z-score [3]: 0.499
z-score [4]: -0.391
z-score [5]: -0.382
z-score [6]: 2.16
z-score [7]: -1.13 (inactive)
z-score [8]: -0.0438
z-score [9]: -0.461
z-score [10]: -0.156 (inactive)

C=C[C@H](COC(C)=O)N(C(=O)OC(C)(C)C)S(=O)(=O)c1ccc(Br)cc1
z-score [1]: 1.67
z-score [2]: 0.49
z-score [3]: 1.36
z-score [4]: -0.138
z-score [5]: 0.0593
z-score [6]: -0.87
z-score [7]: -0.614 (inactive)
z-score [8]: -0.931
z-score [9]: -0.406
z-score [10]: 0.708 (inactive)

CCOC(=O)C[C@H]1[C@H](OC(=O)Cc2ccc3c(c2)OCO3)[C@@H](NC(=O)c2ccc(-c3ccccc3)cc2)c2cc(OCCCO)ccc2N1C(=O)Cc1ccc(OC)cc1
z-score [1]: 2.24
z-score [2]: 0.53
z-score [3]: 1.09
z-score [4]: 0.704
z-score [5]: 1.1
z-score [6]: 2.33
z-score [7]: 0.242 (inactive)
z-score [8]: 0.679
z-score [9]: -1.03
z-score [10]: -0.0841 (inactive)

COCCOC(=O)N1C(=O)[C@@]2(c3cc(C#CC4=CCCCC4)ccc31)[C@H](C(N)=O)[C@H]1C(=O)O[C@H](c3ccccc3)[C@H](c3ccccc3)N1[C@@H]2c1ccc(OCCO)cc1
z-score [1]: -0.0731
z-score [2]: -0.605
z-score [3]: 0.575
z-score [4]: -2.37
z-score [5]: -2.99
z-score [6]: -2.31
z-score [7]: 1.22 (inactive)
z-score [8]: -0.799
z-score [9]: -1.82
z-score [10]: -2.15 (inactive)

CN(C)CCCC[C@@H]1NC(=O)[C@H]2C[C@@H](C(=O)NCCCCCNC(=O)CS)[C@@H](c3cccc(OCCO)c3)N2C1=O
z-score [1]: 0.33
z-score [2]: -0.0603
z-score [3]: 0.0814
z-score [4]: -0.649
z-score [5]: -0.0199
z-score [6]: -0.246
z-score [7]: -0.034 (inactive)
z-score [8]: 0.0925
z-score [9]: 0.0356
z-score [10]: -0.0288 (inactive)

O=C1OCCC/C=C\[C@H]2OC34C=CCN(CCN5CCOCC5)C(=O)[C@H]3N(CCCO)C(=O)[C@@H]4C12 (stereo not given in full)
z-score [1]: -0.235
z-score [2]: 1.01
z-score [3]: -0.631
z-score [4]: 1.19
z-score [5]: -0.87
z-score [6]: -1.01
z-score [7]: -0.734 (inactive)
z-score [8]: 0.806
z-score [9]: 0.486
z-score [10]: 0.116 (inactive)

COc1ccc([Si](C)(C)[C@H]2[C@H](CCn3cc([C@H](O)c4ccccc4)nn3)O[C@@]3(C(=O)N(Cc4cccc(N5CCOC5=O)c4)c4ccccc43)[C@@H]2C)cc1
z-score [1]: 0.377
z-score [2]: 0.283
z-score [3]: 0.243
z-score [4]: -1.32
z-score [5]: -0.332
z-score [6]: -0.242
z-score [7]: -0.537 (inactive)
z-score [8]: -0.463
z-score [9]: -0.637
z-score [10]: -1.06 (inactive)

CC(C)(C)OC(=O)CC[C@@]1(C(=O)NCC(O)CO)N=C(c2ccc(OCCCO)cc2)O[C@@H]1c1ccccc1N=[N+]=[N-] (stereo not given in full)
z-score [1]: 1.79
z-score [2]: -0.309
z-score [3]: 1.34
z-score [4]: -0.312
z-score [5]: 0.0549
z-score [6]: 1.73
z-score [7]: 2.9 (inactive)
z-score [8]: 0.11
z-score [9]: -0.884
z-score [10]: 0.642 (inactive)

C#CCNC(=O)[C@H](Cc1ccccc1)NC(=O)CCC(=O)O
z-score [1]: -0.281
z-score [2]: -0.405
z-score [3]: 0.0694
z-score [4]: 0.527
z-score [5]: 0.0189
z-score [6]: -0.821
z-score [7]: -0.536 (inactive)
z-score [8]: 0.539
z-score [9]: -0.97
z-score [10]: -0.119 (inactive)

COc1ccc(CCNC(=O)[C@@]2(Sc3ccc(C)cc3)CC(=O)N(C3CCCCC3)[C@@H]2c2ccc(CO)cc2I)cc1
z-score [1]: 1.06
z-score [2]: -0.475
z-score [3]: -0.242
z-score [4]: -2.14
z-score [5]: -2.93
z-score [6]: -0.836
z-score [7]: -0.792 (inactive)
z-score [8]: -0.632
z-score [9]: -1.33
z-score [10]: 1.11 (inactive)
